According to ChEMBL document CHEMBL1201862, “PubChem BioAssay data set” (2004):
Hit rate of the full screen: of about 54,000 […], about 2,800 (5.2%) were called active. No stated cut-off is given here; in the data, active = GI50 up to about 1.1 µM and inactive = higher. This excerpt belongs to a sample that is enriched for actives. Results with a measured potency or affinity are listed apart.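 Growth conditions: 96-well plates. Treatment: test compound, 48 hours, 5 concentrations. Analysis: linear interpolation between bracketing concentrations; unreached endpoints set to highest concentration. GI50: concentration for 50% inhibition of growth.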

tested on: NCI-H226; experiment: NCI tumour cell line growth inhibition, 48 h

| Substance | GI50 [nM] |
| --- | --- |
| TRIBUTYLCHLOROSTANNANE, CHEMBL1088186 | 210 |
